Among the data in PubChem BioAssay (EPA / NIEHS) are outcome and AC50 values, retold here.

A short description of experiment [1]: IUF_NPC2c_oligodendrocyte_migration_120hr: Leibniz Research Institute for Environmental Medicine (IUF) 120-hour Neural Progenitor Cell Migration Assay for Oligodendrocyte Migration (NPC2c) (AID 2284297).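 Also: O4-positive oligodendrocyte migration distance divided by radial glia migration distance.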 Summed up:
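Human fetal neural progenitor spheres (0.3 mm) are plated on poly-D-lysine/laminin in N2 differentiation medium and exposed for 120 h, with half-medium renewal at day 3. Oligodendrocyte (O4+) migration distance comes from ICC imaging, normalised to radial glia migration.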

Read-out in experiment [2]: Intercellular Adhesion Molecule 1 (ICAM1), ICAM1 (gene 3383)
Put plainly: BSK_BE3C_ICAM1: BioMAP Diversity Plus: BE3C Assay for Intercellular Adhesion Molecule 1 (ICAM1) Biomarker Activity (AID 2284278).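 Also: cell-surface ICAM-1 protein level quantified by ELISA.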 Conditions: primary human bronchial epithelial cells. Summed up:
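Measured by ELISA: ICAM-1 expressed by primary human bronchial epithelial cells 24 h after compound treatment, with upward-direction fitting versus DMSO vehicle.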

Read-out in experiment [3]: Interferon-inducible T-cell alpha chemoattractant (ITAC), CXCL11 (gene 6373)
Put plainly: BSK_BE3C_ITAC: BioMAP Diversity Plus: BE3C Assay for Interferon-inducible T-cell alpha chemoattractant (ITAC) Biomarker Activity (AID 2284279). Conditions: primary human bronchial epithelial cells. Put shortly:
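Steps: dose human bronchial epithelial cells with chemical; incubate 24 h; measure I-TAC by ELISA; fit endpoint in positive direction against DMSO control. Cytotoxicity was checked in parallel cultures by SRB staining at harvest.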

Read-out in experiment [4]: Epidermal growth factor receptor (EGFR), EGFR (gene 1956)
Put plainly: BSK_BE3C_EGFR: BioMAP Diversity Plus: BE3C Assay for Epidermal growth factor receptor (EGFR) Biomarker Activity (AID 2284281). Conditions: primary human bronchial epithelial cells. Put shortly:
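Compound is added to human bronchial epithelial cells, cells incubate 24 h, then EGFR is detected by ELISA. Values reflect positive-direction fitting relative to DMSO.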

Read-out in the next experiment: KRT18 (gene 3875)
Put plainly: BSK_BE3C_Keratin818: BioMAP Diversity Plus: BE3C Assay for Keratin 818 Biomarker Activity (AID 2284282). Conditions: primary human bronchial epithelial cells. Summed up: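 BE3C: human bronchial epithelial primary cells, 24 h exposure, Keratin 8/18 ELISA; DMSO = negative control/baseline; cytotoxicity by parallel SRB stain (0.1% SRB after 10% TCA fixation, 560 nm).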

Read-out in experiment [5]: Matrix Metallopeptidase 9 (MMP9), MMP9 (gene 4318)
Put plainly: BSK_BE3C_MMP9: BioMAP Diversity Plus: BE3C Assay for Matrix Metallopeptidase 9 (MMP9) Biomarker Activity (AID 2284283). Conditions: primary human bronchial epithelial cells. Put shortly:
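Human primary bronchial epithelial cells exposed 24 h to compound. MMP9 quantified by ELISA. SRB total-protein staining of parallel cultures assesses cytotoxicity. Positive-direction fit relative to DMSO.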

Read-out in experiment [6]: Plasminogen activator inhibitor-1 (PAI1), SERPINE1 (gene 5054)
Put plainly: BSK_CASM3C_PAI1: BioMAP Diversity Plus: CASM3C Assay for Plasminogen activator inhibitor-1 (PAI1) Biomarker Activity (AID 2284284).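 Also: PAI-1 protein level measured by ELISA 24 h after dosing.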 Conditions: primary human coronary artery smooth muscle cells.

Read-out in experiment [7]: Intercellular Adhesion Molecule 1 (ICAM1), ICAM1 (gene 3383)
In words: BSK_hDFCGF_ICAM1: BioMAP Diversity Plus: hDFCGF Assay for Intercellular Adhesion Molecule 1 (ICAM1) Biomarker Activity (AID 2284287). Conditions: primary human foreskin fibroblasts. Summed up: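 Primary human foreskin fibroblasts (hDFCGF system) dosed with chemical; ICAM-1 quantified by ELISA at 24 h relative to DMSO. Parallel SRB total-protein staining to assess overt cytotoxicity.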

Read-out in experiment [8]: TIMP metallopeptidase inhibitor 2 (TIMP2), TIMP2 (gene 7077)
Put plainly: BSK_hDFCGF_TIMP2: BioMAP Diversity Plus: hDFCGF Assay for TIMP metallopeptidase inhibitor 2 (TIMP2) Biomarker Activity (AID 2284289). Conditions: primary human foreskin fibroblasts. Summed up:
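Primary human foreskin fibroblasts in the hDFCGF system, dosed for 24 h; TIMP-2 level measured by ELISA, fitted in the positive direction against DMSO; cytotoxicity checked in parallel by sulforhodamine B total protein staining.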

Read-out in experiment [9]: Thrombomodulin, THBD (gene 7056)
In words: BSK_LPS_Thrombomodulin: BioMAP Diversity Plus: LPS Assay for Thrombomodulin Biomarker Activity (AID 2284296). Conditions: primary human HUVEC with PBMC. Summed up: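 Human umbilical vein endothelial cells co-cultured with PBMC and stimulated with LPS; cell-surface thrombomodulin measured by ELISA 24 hours after compound. Gain or loss versus DMSO; cytotoxicity checked by SRB staining in parallel cultures.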

Read-out in experiment [10]: urokinase Plasminogen Activator (uPA), PLAU (gene 5328)
In words: BSK_BF4T_uPA: BioMAP Diversity Plus: BF4T Assay for urokinase Plasminogen Activator (uPA) Biomarker Activity (AID 2284275). Conditions: primary human bronchial epithelial cells with fibroblasts. Put shortly: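 Co-culture of human bronchial epithelial cells and dermal fibroblasts; uPA quantified by ELISA 24 hours after dosing, fitted relative to DMSO. Parallel SRB total-protein staining assessed overt cytotoxicity.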

Read-out in experiment [11]: Matrix Metallopeptidase 9 (MMP9), MMP9 (gene 4318)
In words: BSK_BF4T_MMP9: BioMAP Diversity Plus: BF4T Assay for Matrix Metallopeptidase 9 (MMP9) Biomarker Activity (AID 2284276). Conditions: primary human bronchial epithelial cells with fibroblasts. Summed up: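 Co-culture of human bronchial epithelial cells and dermal fibroblasts dosed for 24 h; MMP-9 quantified by ELISA and fitted upward versus DMSO. Cytotoxicity monitored in parallel cultures by SRB total-protein staining at the biomarker time point.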

Read-out in experiment [12]: Interleukin-8 (IL8), CXCL8 (gene 3576)
In words: BSK_IMphg_IL8: BioMAP Diversity Plus: IMphg Assay for Interleukin-8 (IL8) Biomarker Activity (AID 2284277). Conditions: primary human endothelial cells with macrophages. Summed up: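 Co-culture of human venular endothelial cells and macrophages exposed to chemicals for 24 h; IL-8 quantified by ELISA and compared against the DMSO baseline, with SRB total-protein staining in parallel cultures for cytotoxicity.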

Read-out in experiment [13]: Vascular cell adhesion molecule 1 (VCAM1), VCAM1 (gene 7412)
Put plainly: BSK_IMphg_VCAM1: BioMAP Diversity Plus: IMphg Assay for Vascular cell adhesion molecule 1 (VCAM1) Biomarker Activity (AID 2284286). Conditions: primary human endothelial cells with macrophages. Put shortly: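 Human venular endothelial cells co-cultured with macrophages; VCAM-1 quantified by ELISA 24 h after dosing, fitted in the positive direction against DMSO. Cytotoxicity was checked in parallel cultures by SRB total-protein staining (0.1% SRB after 10% TCA fixation, 560 nm).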

Read-out in a further experiment: CD40, CD40 (gene 958)
In words: BSK_IMphg_CD40: BioMAP Diversity Plus: IMphg Assay for CD40 Biomarker Activity (AID 2284288). Conditions: primary human endothelial cells with macrophages. Put shortly:
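Venular endothelial cells co-cultured with macrophages (human primary), CD40 measured by ELISA 24 h after dosing. Positive-direction fit vs DMSO baseline; cytotoxicity tracked by SRB total-protein staining in parallel cultures.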

Read-out in experiment [14]: Interleukin-1 alpha (IL1a), IL1A (gene 3552)
Put plainly: BSK_IMphg_IL1a: BioMAP Diversity Plus: IMphg Assay for Interleukin-1 alpha (IL1a) Biomarker Activity (AID 2284290). Conditions: primary human endothelial cells with macrophages. Summed up:
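Human venular endothelial cells co-cultured with macrophages, IMphg system. IL-1α is measured by ELISA 24 h after dosing and fitted in the positive direction against DMSO. Cytotoxicity is assessed by SRB staining of parallel cultures.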

Read-out in experiment [15]: E-selectin (Homo sapiens) (UniProt P16581)
In words: BSK_IMphg_ESelectin: BioMAP Diversity Plus: IMphg Assay for Eselectin Biomarker Activity (AID 2284291). Conditions: primary human endothelial cells with macrophages. Put shortly:
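Human venular endothelial cell–macrophage co-culture, E-selectin measured by ELISA 24 h after chemical dosing. Signal fitted in the positive direction against DMSO as negative control and baseline.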

The nature of experiment [16]: BSK_IMphg_SRB: Viability Assessment in the BioMAP Diversity Plus: IMphg Assay (AID 2284292).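 Also: measured one day after compound addition.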 Conditions: primary human endothelial cells with macrophages. Put shortly: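 Human venular endothelial cells with macrophages, 24 h after chemical dosing; total protein by 0.1% SRB staining after 10% TCA fixation, read at 560 nm. Positive-direction fitting versus DMSO baseline.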

Read-out in experiment [17]: Macrophage colony-stimulating factor (MCSF), CSF1 (gene 1435)
In words: BSK_IMphg_MCSF: BioMAP Diversity Plus: IMphg Assay for Macrophage colony-stimulating factor (MCSF) Biomarker Activity (AID 2284293). Conditions: primary human endothelial cells with macrophages. Put shortly:
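Co-culture of human venular endothelial cells and macrophages, 24 hours of chemical exposure. M-CSF quantified by ELISA, with parallel SRB total-protein staining for cytotoxicity; activity fitted relative to DMSO.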

Read-out in experiment [18]: Interleukin-10 (IL10), IL10 (gene 3586)
In words: BSK_IMphg_IL10: BioMAP Diversity Plus: IMphg Assay for Interleukin-10 (IL10) Biomarker Activity (AID 2284294). Conditions: primary human endothelial cells with macrophages. Summed up:
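Human venular endothelial cells cocultured with macrophages, dosed 24 h; IL-10 measured by ELISA, activity relative to DMSO. Cytotoxicity assessed in parallel cultures by sulforhodamine B total-protein staining.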

As usually defined, the AC50 is the concentration giving half of the maximal activity seen.

Where “and” joins values, the source holds several entries; their conditions need not be identical. Identical values can stand only once. Some structures have more than one record in an assay (separate samples or runs), and their calls can disagree. Calls of active or inactive are those of the source. The calls were made as follows: active = hit-call score of the fitted dose curve at least 0.9, where 1 is the maximum; inactive = score below 0.9.

Chain of E-selectin (Homo sapiens) (P16581 whole entry, looked up): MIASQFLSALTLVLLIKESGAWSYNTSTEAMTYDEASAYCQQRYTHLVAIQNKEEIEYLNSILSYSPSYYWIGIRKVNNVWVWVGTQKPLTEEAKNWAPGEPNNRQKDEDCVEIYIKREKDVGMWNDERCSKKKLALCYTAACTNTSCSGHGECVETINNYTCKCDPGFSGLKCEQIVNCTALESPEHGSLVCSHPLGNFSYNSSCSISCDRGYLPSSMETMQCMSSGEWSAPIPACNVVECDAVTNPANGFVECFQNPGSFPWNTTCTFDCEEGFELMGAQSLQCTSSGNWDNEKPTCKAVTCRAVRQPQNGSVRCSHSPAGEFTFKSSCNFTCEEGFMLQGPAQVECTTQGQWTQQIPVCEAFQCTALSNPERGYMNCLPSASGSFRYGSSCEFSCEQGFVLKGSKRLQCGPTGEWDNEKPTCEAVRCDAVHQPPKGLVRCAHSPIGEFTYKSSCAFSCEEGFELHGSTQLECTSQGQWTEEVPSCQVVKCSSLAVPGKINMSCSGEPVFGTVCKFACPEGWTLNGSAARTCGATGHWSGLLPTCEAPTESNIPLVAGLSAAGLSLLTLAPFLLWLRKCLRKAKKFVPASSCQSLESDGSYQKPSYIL

In the case of `CC(C)c1c(C(=O)Nc2ccccc2)c(-c2ccccc2)c(-c2ccc(F)cc2)n1CC[C@@H](O)C[C@@H](O)CC(=O)O`, the outcome in experiment [1] was inactive.

On to `Oc1ccc(Cc2ccccc2O)cc1`, for which the result (in [2]; in experiment [3]; in [4]; with KRT18 (gene 3875); in experiment [5]; in experiment [6]) was inactive. Moreover, the outcome in [7], in [8] and in [9] was inactive.

In the case of `C=CC(=O)OCCC(F)(F)C(F)(F)C(F)(F)C(F)(F)C(F)(F)C(F)(F)C(F)(F)C(F)(F)F`, the outcome in [10], in experiment [11], in experiment [12], in experiment [2], in experiment [3] and in [4] was inactive. The outcome with KRT18 (gene 3875) was “inactive”; in [5] it was “inactive”; in experiment [6], “inactive”; in [13], “inactive”; in [7] it was “inactive”; with CD40, CD40 (gene 958), “inactive”. In addition, the result in [8], in experiment [14], in experiment [15], in [16], in experiment [17] and in [18] was inactive. For the same compound, the outcome in [9] was inactive. Besides, the AC50 in experiment [7] was 1190 nM (active); in [9] it was 2940 nM (active).

Turning to `CN(Cc1cnc2nc(N)nc(N)c2n1)c1ccc(C(=O)N[C@@H](CCC(=O)O)C(=O)O)cc1`, the result in [10], in experiment [11], in experiment [12], in experiment [2], in experiment [3] and in [4] was inactive. Moreover, the outcome in the experiment with KRT18 (gene 3875) is “inactive”; in experiment [5], “inactive”; in experiment [6], “inactive”; in experiment [13] it was “inactive”; in experiment [7] it was “inactive”; with CD40, CD40 (gene 958), “inactive”. Moreover, the outcome in experiment [8], in experiment [14], in experiment [15], in experiment [16], in [17] and in experiment [18] was inactive. For the same compound, the result in experiment [9] was inactive.

As to `CN(CCO)S(=O)(=O)C(F)(F)C(F)(F)C(F)(F)C(F)(F)C(F)(F)C(F)(F)C(F)(F)C(F)(F)F`, the outcome in experiment [10], in experiment [11], in experiment [12], in experiment [2], in experiment [3] and in experiment [4] was inactive. In addition, the outcome in the experiment with KRT18 (gene 3875) is “inactive”; in experiment [5] it was “inactive”; in [6], “inactive”; in [13], “inactive”; in [7], “inactive”; with CD40, CD40 (gene 958), “inactive”. Also, the outcome in [14], in experiment [15], in experiment [16], in [17], in [18] and in [9] was inactive. Besides, the AC50 in experiment [8] was 30.1 nM (active) and 23.8 nM (active).
